GPT2 inhibitor = Primary qHTS assay for inhibitors of Glutamate pyruvate transaminase 2 (GPT2). Alanine aminotransferase 2 (Homo sapiens), Q8TD30. Recombinant GPT2, coupled pyruvate oxidase/HRP Amplex Red fluorescence. Potency, µM (doses to about 57.7 µM), for inactives: at the top dose activity change, negative = inhibition, usual class: inhibitors. 100,000 tested, 0.25% active. AID 1671188, 2021; also: nearly all actives have a fitted effect of over 60% in size
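Recombinant GPT2 (10ng/uL) with 250uM a-KG and 2mM L-alanine, 30 min at room temperature, in HEPES pH 7.5 buffer. Pyruvate detected by pyruvate oxidase/HRP/Amplex Red fluorescence after 30 min in the dark; AOA (50uM) as positive control.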
3T3 cytotox = Cytotoxic Profiling in NIH 3T3 Cell Line of Diverse Libraries Using Quantitative High-Throughput Screening | 94,000 tested, 4.3% active | NIH 3T3 viability, CellTiter-Glo ATP luminescence, 48-72 h | Potency, µM (top dose mostly 96.7 µM), without a hit: at the top dose activity change, negative = cytotoxicity, actives largely listed as inhibitors; also: nearly all actives have a fitted effect of over 55% in size
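Cells were seeded at 400 per well, treated with pin-transferred compound, and kept 48 or 72 hr at 37 °C before CellTiter-Glo addition and luminescence imaging of cellular ATP.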
HEK293 tox = Cytotoxic Profiling in HEK 293 Cell Line of Diverse Libraries Using Quantitative High-Throughput Screening; HEK 293 viability, ATP luminescence (CellTiter-Glo), 48-72 h; Potency, µM (top dose mostly 115 µM), without a hit: at the top dose activity change, negative = cytotoxicity, actives largely listed as inhibitors; 94,000 tested, 6.6% active; AID 1345083, 2018; also: nearly all actives have a fitted effect of over 60% in size
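Cells seeded first (HEK 293, 250 cells/well), then compound added by pintool. Incubation ran 48 or 72 hr at 37 degree Celsius. CellTiter-Glo was added and luminescence imaged after 10 min at room temperature.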
FLuc inh = Firefly luciferase inhibition profiling of diverse chemical library using quantitative high-throughput screening; purified P. pyralis luciferase, luminescence, biochemical; Potency, µM (highest dose often 115 µM), usual class: inhibitors; AID 1347043, 2019; 76,000 tested, 2.5% active; Luciferin 4-monooxygenase (Photinus pyralis), P08659; also: nearly all actives have a fitted effect of over 65% in size
Target sequence (P08659 whole entry, looked up): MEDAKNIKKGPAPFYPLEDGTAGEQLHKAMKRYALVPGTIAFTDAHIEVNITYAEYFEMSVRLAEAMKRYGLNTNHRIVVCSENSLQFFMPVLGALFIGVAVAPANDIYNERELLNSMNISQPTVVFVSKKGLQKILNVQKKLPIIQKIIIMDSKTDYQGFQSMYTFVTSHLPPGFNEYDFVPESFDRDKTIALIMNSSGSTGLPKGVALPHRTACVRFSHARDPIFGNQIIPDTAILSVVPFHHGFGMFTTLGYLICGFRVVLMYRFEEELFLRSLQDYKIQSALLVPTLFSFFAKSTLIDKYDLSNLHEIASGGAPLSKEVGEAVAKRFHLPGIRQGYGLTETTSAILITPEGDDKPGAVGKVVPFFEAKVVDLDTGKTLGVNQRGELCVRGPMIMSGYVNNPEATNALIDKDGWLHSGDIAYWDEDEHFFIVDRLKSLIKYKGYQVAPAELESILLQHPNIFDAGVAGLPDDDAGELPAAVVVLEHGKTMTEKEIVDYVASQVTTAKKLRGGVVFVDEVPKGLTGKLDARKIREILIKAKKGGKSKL
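Purified 10nM P. pyralis luciferase with 10uM D-luciferin and 10uM ATP in 50mM Tris acetate pH 7.5, 10mM Mg acetate, 0.01% Tween-20, 0.05% BSA. qHTS titration; luminescence read by CCD imager.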
hNpr1 antagonist = Natriuretic polypeptide receptor (hNpr1) antagonism - Primary qHTS. 76,000 tested, 1.6% active. Potency, µM (top dose mostly 46.3 µM), without a hit: top-dose activity change, negative = inhibition, usual class: inhibitors. HEK293 hNpr1 GloSensor cGMP, ANP-stimulated luminescence. Atrial natriuretic peptide receptor 1 (Homo sapiens), P16066; calls by dose curve; also: nearly all actives have a fitted effect of over 60% in size
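HEK293 cells stably expressing human Npr1 and cGMP GloSensor pGS-40F, loaded 2 h with 2% GloSensor reagent, given compound 30 min at room temperature. Luminescence read before and 20 min after 0.1 nM hNppA.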
Starred values were filed as active, the others as inactive; i = inactive; ? = inconclusive; / = no result shown; ! = not active in a repeat; [ ] = dose if it differs, or a comment. A selection: hits, their analogues and other compounds. The true share with any hit is near 10%. Unless noted, calls follow the shape of the dose curve; as a rule, active = well fitted curve in the direction sought with a large enough effect; inconclusive = small, poorly fitted or top-dose-only effect, or another doubt; inactive = no such curve, though single readings can be large; an effect the other way counts as inactive or inconclusive. % is scaled to controls: 0 for no effect and ±100 for the full control effect; potency is read from the fitted curve at half-maximal effect.

SMILES | GPT2 inhibitor | 3T3 cytotox | HEK293 tox | FLuc inh | hNpr1 antagonist
CN1C[C@H](C(=O)Nc2cccc(F)c2)C[C@H]1c1cccc(C(F)(F)F)c1 | 4%[88.5 µM] | 50µM* | 63µM* | i | -24%[70.6 µM]
CCn1c2c(c(=O)n1Cc1ccccc1)CCN(C(=O)C1CCCO1)C2 (centres undefined) | -17%[88.5 µM] | ? | i | i | 0%[70.6 µM]
O=C1Cc2c(-c3ccccc3)n[nH]c2CN1CCc1ccncc1 | i | ? | 3%[172 µM] | i | -2%[70.6 µM]
COc1ccc(CN2C(=O)O[C@@H]3CN(C(=O)NC(C)(C)C)C[C@@H]32)cc1OC | -4% | i | 1% | i | -2%
COCCN(Cc1ccsc1)Cc1cn[nH]c1-c1ccc(F)cc1 | -1% | -28% | 89µM* | i | 5%
Cc1ccc(C(=O)NC2CCN(Cc3cccc(-c4cccs4)c3)CC2)cc1 | -4% | -29% | ? | / | /
Clc1ccccc1C1(c2ccnc(NCc3ccccn3)n2)CCNCC1 | -4%[11.5 µM] | -27% | ? | i | -1%
NC(=O)[C@H](CC1CCCCC1)NC(=O)[C@@H]1CN(C(=O)Nc2ccccc2)CCN1C(=O)C1CCCCC1 | 2% | ? | ? | i | 0%
CC(C)[C@H]1CN(CCS(C)(=O)=O)C[C@@H]1NC(=O)CCn1cncn1 | ? | -2% | 2% | i | 0%
COc1ccc(CN2CCC3(C2)C(=NC2CCCCC2)NC(=O)N3c2cccnc2)cc1 (centres undefined) | i | 32µM* | i | / | /
Cc1noc(C)c1-c1cnc2[nH]cc(CC(=O)NCc3cccnc3)c2c1 | i | 32µM* | ? | i | 0%[70.6 µM]
CNC1CCN(c2ccc(-c3nc(CCCc4ccccc4)no3)cn2)CC1 | i[11.5 µM] | ? | ? | ? | -5%
COCCOC1CCOC2(CCN(C(=O)c3ccccc3F)CC2)C1 (centres undefined) | i | ? | -9% | i | 13%
CC1CCN(c2ccc(-c3cccc(N)c3)nn2)CC1 | 1% | 32µM* | 32µM* | 0.1µM* | 0.63µM*
COc1ccccc1N1CCN(C(=O)Cn2cccc2-c2nc(-c3ccc(F)cc3)no2)CC1 | -9% | ? | 40µM* | i | -4%
COc1ccc2[nH]c3c(c2c1)CCN(C)C31CCN(C(=O)c2ccccc2)CC1 | i | ? | ? | i | 9%
O=C(NCc1ccc2c(c1)OCO2)c1nc(-c2cccnc2)c2ccccn12 | i | ? | ? | i | -3%
CC1CCN(C(=O)CCC[C@H]2NC[C@@H]3C[C@H]2CN(Cc2ccccc2)C3)CC1 | ? | -26% | -2% | i | 0%
COc1ccc(Nc2ccnc(N3CCC(NC(=O)c4cccc(Cl)c4)CC3)n2)cc1 | ? | 28µM* | 14µM* | / | /
O=c1c2ccccc2cnn1Cc1nc(-c2ccc3nc[nH]c3c2)no1 | -5% | ? | ? | i | 2%
O=C(Nc1ccc2ncnc(N3CCCC3)c2c1)c1cccc(Br)c1 | i | 14µM* | 18µM* | i | -29%
COCCC(=O)N1C[C@@H]2CCCN3CCC[C@@H]([C@H]23)[C@H]1CCCC(=O)N1CCOCC1 | i | i | 16% | i | 5%
COc1ccc(C(=O)NC[C@@H]2C=C(C)[C@H](Cc3nnc(-c4ccncc4)o3)C[C@H]2C(C)C)cc1 | 4% | ? | 50µM* | i | ?
CCOc1ccccc1C1NC(=O)N(CC(=O)Nc2cccc(Cl)c2)C2=C1C(=O)OC2 (centres undefined) | -6% | ? | 35µM* | i | -22%
C#CCNC(=O)c1nc(-c2ccc(Cl)nc2)c2ccccn12 | -12% | ? | 50µM* | / | /
SMILES | GPT2 inhibitor | 3T3 cytotox | HEK293 tox | FLuc inh | hNpr1 antagonist
CN1CCOc2c(C(=O)NCc3cnn(C)c3)cc(-c3cccnc3)cc21 | 3%[88.5 µM] | 35µM* | ? | i | -15%[70.6 µM]
Cc1cc(C(=O)N2C[C@@H]3CCCN4CCC[C@@H]([C@H]34)[C@H]2CCCC(=O)NCc2ccccc2)nn1C | i | 4% | -1% | i | 7%
CCOc1cc(=O)n2c(c1C(=O)NCc1ccccn1)CCCCC2 | i | ? | 3% | i | 1%
C[S+](=O)([O-])CCn1ncc2cc(OCc3cccc(-c4cccc(F)c4)c3)ccc21 | -5%[88.5 µM] | ? | ? | ? | 40µM*
CCCn1cc(CNC(=O)c2ccc3c(c2)n(CC)c(=O)c2ccnn23)c(C)n1 | i | ? | 79µM* | i | 0%
COc1ccc(CC(=O)NC2CCCN(Cc3ccc(-c4cc(C)cc(C)c4)cc3)C2)cc1 (centres undefined) | i | 18µM* | 22µM* | / | /
O=C(Nc1cccc(-c2ccc(N3CCOCC3)nn2)c1)Nc1ccc(F)cc1F | -19% | ? | ? | 2µM* | -24%
Cc1noc(C)c1[S+](=O)([O-])NC1CCN(C(=O)c2ccc(-c3cccs3)cc2)CC1 | 2% | ? | ? | / | /
COCc1cc(CC2(NCc3ccc(C(F)(F)F)cc3)COC2)no1 | i | -2%[174 µM] | -15%[172 µM] | i | -2%[70.6 µM]
CNC(=O)[C@@H]1C[C@@H](O)CN1C1CCN(C(=O)CCc2c[nH]c3ccccc23)CC1 | 1% | -21% | -4% | i | 0%
CCc1ccc(CNC(=O)C2(c3ccc(NC(=O)C(C)C)cc3)CCC2)cc1 | -20% | -12% | ? | i | -6%
O=C(NCc1cccnc1)[C@@H]1C[C@@H](c2ccc(F)cc2)N(CCOc2ccccc2)C1 | -9%[88.5 µM] | ? | ? | i | -18%[70.6 µM]
COc1ccc(-c2cc(-c3ccncc3)cn3cncc23)cc1 | 0%[88.5 µM] | 35µM* | ? | i | 4%[70.6 µM]
N#Cc1ccc(CN2CCn3c(nnc3C3CCNCC3)C2)cc1 | 2% | -2% | -2% | / | /
O=C(C1CCCC1)N1CCN(c2nccc(Nc3ccccc3F)n2)CC1 | i | 22µM* | ? | / | /
COc1cccc(C(O)c2nc(C(=O)Nc3ccc4c(c3)CC(=O)N4)c(C)o2)c1 (centres undefined) | 2%[88.5 µM] | ? | 100µM* | i | 1%[70.6 µM]
Cc1cc(OC2CN(C(=O)c3ccccn3)C2)ccc1F | 4%[88.5 µM] | ? | 79µM* | ? | -7%[70.6 µM]
O=C(NC1CCc2n[nH]c(=O)n2CC1)c1ccc2ccccc2n1 (centres undefined) | -6% | -1% | i | i | 5%

Screens deposited in PubChem BioAssay by National Center for Advancing Translational Sciences (NCATS).
